Bioassay records from PubChem BioAssay.
Pf growth 96h: P. falciparum growth inhibition at 96 hour, primary screen for plastid delayed-death inhibitors | 6.9% of 320,000 active | P. falciparum luciferase reporter growth, 96 h | Potency, µM (top dose mostly 28.7 µM), inactives show at the highest dose activity change, negative = inhibition, most hits filed as inhibitors
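P. falciparum expressing integrated firefly luciferase, in erythrocytes at 2% hematocrit, 0.05% parasitemia, incubated with compounds 96 h at 37 C, 5% CO2. Growth inhibition read as loss of luminescence; two-generation exposure targets delayed-death apicoplast inhibitors.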
Pf growth 48h: inhibits P. falciparum growth in the first generation, 48 h; P. falciparum luciferase growth in erythrocytes, 48 h; Potency, µM (highest dose often 28.7 µM), for inactives: top-dose activity change, negative = inhibition, hits mostly inhibitors; 5.9% of 310,000 active; AID 504832
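Erythrocytes infected with P. falciparum carrying an integrated firefly luciferase reporter (2% hematocrit, 0.1% parasitemia final) were exposed to compounds in RPMI 1640 with 0.5% Albumax at 37 C, 5% CO2. Growth inhibition was scored as reduced luminescence.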
HCV inhibitor: HCV inhibition. 3.4% of 340,000 active. AID 651820. Potency, µM (titrated, usually from 41.8 µM), for the others: top-dose activity change, negative = inhibition, most hits filed as inhibitors. Huh7.5.1 HCVcc-Cre infection, luciferase reporter, 44 h
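Reporter virus HCVcc-Cre (~0.5 moi) infects cells exposed to compound; seeding density 1,000 cells/well with 4 h settling beforehand. Luminescence, 15 sec read, taken 44 h post-infection following a 15 min RT substrate incubation.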
AMA1-RON2 inh: inhibitors of Plasmodium falciparum AMA1-RON2 interaction; AlphaScreen AMA1-biotinylated RON2 peptide binding; Potency, µM (doses to about 58.2 µM), without a hit: top-dose activity change, negative = inhibition, most hits filed as inhibitors; 0.2% of 360,000 active;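 further: 0% = vehicle wells and -100% = peptide control; nearly all actives have a fitted effect of over 45% in size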
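AMA1 (3D7) with his tag at 25 nM final met compounds first, then biotinylated RON2 peptide at 25 nM; detection used donor plus acceptor beads, 10 µg/mL apiece, read by AlphaScreen after 30 min at room temperature.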
Numbers without * were called inactive; [ ] = dose if it differs, or a comment. Rows were chosen to be rich in hits. Some 11% of all compounds tested hit in one or more screens of this group. The call rests on the fitted dose curve; in most records, active means well fitted curve in the direction sought with a large enough effect; inconclusive means small, poorly fitted or top-dose-only effect, or another doubt; inactive means no such curve, though single readings can be large; an effect the other way counts as inactive or inconclusive. Unless noted, on the % scale 0 is the no-effect control and ±100 the full control effect; potency means the concentration at half of the fitted maximal effect.

COc1ccc(Cl)cc1NC(=O)c1nc2nc(C)cc(C(F)F)n2n1 was read as Pf growth 96h -4.7%, HCV inhibitor -3.4% and AMA1-RON2 inh -1.0%.
CCOC(=O)C1CN(S(=O)(=O)c2ccc(C)cc2)CCN1S(=O)(=O)c1ccc(C)cc1 (stereo unspecified) was read as Pf growth 96h 14.7µM*, Pf growth 48h inconclusive, HCV inhibitor -6.4% and AMA1-RON2 inh 7.1%.
OC(c1ccc(F)c(F)c1)c1nc(-c2ccc(F)c(Cl)c2)cs1 (stereo unspecified) was read as AMA1-RON2 inh 1.4%.
`COC(=O)CNC(c1ccccc1)c1cc(C)ccc1NC(=O)c1cccc(Cl)c1` (stereo unspecified) gave Pf growth 96h 13.1µM*, Pf growth 48h inconclusive, HCV inhibitor inconclusive and AMA1-RON2 inh 2.2%.
`COc1ccc(NC(=O)COC(=O)Cc2cccs2)cc1Cl` gave AMA1-RON2 inh -1.4%.
`CCOC(=O)C1(CCc2ccccc2)CCN(Cc2cnc(N(C)C)s2)CC1` gave Pf growth 96h -14.8%, Pf growth 48h inconclusive, HCV inhibitor inconclusive and AMA1-RON2 inh 4.8%.
CCOc1c(/C=C(\C#N)C(N)=O)c2ccccc2n1CC was read as Pf growth 96h 13.1µM*, Pf growth 48h 3.9%, HCV inhibitor inconclusive and AMA1-RON2 inh -3.8%.
For COc1ccc(-c2cc(C3CCNCC3)[nH]n2)cc1 the results were Pf growth 96h 2.33µM*, Pf growth 48h 2.62µM*, HCV inhibitor -11.3% and AMA1-RON2 inh -5.6%.
For O=C(O)CCc1nc2cc(C(F)(F)F)ccc2n(Cc2ccccc2)c1=O the results were Pf growth 96h -12.7%, Pf growth 48h -11.7%, HCV inhibitor 12.3% and AMA1-RON2 inh -2.7%.
Cc1ccc(S(=O)(=O)NCCCNS(=O)(=O)c2ccccc2[N+](=O)[O-])cc1 was read as Pf growth 96h -1.0%, Pf growth 48h -17.6%, HCV inhibitor -3.1% and AMA1-RON2 inh 0.0%.
Screening O=S(=O)(c1ccc(SCCOc2ccc(Cl)cc2)nc1)N1CCCC1 returned Pf growth 96h inconclusive, Pf growth 48h 13.1µM*, HCV inhibitor inconclusive and AMA1-RON2 inh 34.3%.
Screening CC1CCCC(NC(=O)Cn2cc(Br)ccc2=O)C1C (stereo unspecified) returned HCV inhibitor 2.0% and AMA1-RON2 inh -0.5%[11.6 µM].
For COc1ccc(-c2cc(C(=O)N3CCCCCC3)no2)cc1OC the results were Pf growth 96h 134.2%, Pf growth 48h 70.4%, HCV inhibitor 6.0% and AMA1-RON2 inh -1.6%.
Cc1ccc(N(CC(=O)Nc2cccc(Cl)c2C)S(C)(=O)=O)cc1 was read as Pf growth 96h inconclusive, Pf growth 48h 20.4%, HCV inhibitor -4.5% and AMA1-RON2 inh 7.1%.
`COc1ccc(C(=O)Nc2ccc(S(=O)(=O)Nc3onc(C)c3C)cc2)c(OC)c1` gave Pf growth 96h 62.0%, Pf growth 48h -4.1%, HCV inhibitor 20.0% and AMA1-RON2 inh -4.1%.
`COc1ccc2c(c1)OC(C)(C)C(c1ccccc1)C2c1ccc(OCCN2CCCC2)cc1` (stereo unspecified) gave Pf growth 96h 3.01µM* and Pf growth 48h 1.69µM*.
Screening COc1ccc(-c2cn(Cc3ccc(C(N)=O)cc3)c(-c3ccc(Cl)nc3)n2)cc1 returned Pf growth 96h 33.0%, Pf growth 48h inconclusive, HCV inhibitor 11.1% and AMA1-RON2 inh -11.4%.
`CNC(=O)[C@H](Cc1c[nH]c2ccccc12)NC(=O)[C@@H](CC(=O)NO)CC(C)C` gave Pf growth 96h 10.7% and Pf growth 48h 3.79µM*.
`Cc1sc2ncnc(N3CCC(C(=O)NNC(=O)COc4ccccc4Cl)CC3)c2c1C` gave Pf growth 96h inconclusive, Pf growth 48h 11.7µM*, HCV inhibitor inconclusive and AMA1-RON2 inh 87.4%.
Screening COc1ccc(C(=O)CC(=O)C(=O)Nc2ccc(C)c(Cl)c2)cc1 returned Pf growth 96h 13.7%, HCV inhibitor -1.7% and AMA1-RON2 inh 108.1%.
For COc1ccc(CN(CC(=O)NCc2ccc(F)cc2)C(=O)CCC(=O)Nc2cc(C)ccn2)cc1 the results were Pf growth 96h -0.8%, Pf growth 48h -1.0%, HCV inhibitor 3.4% and AMA1-RON2 inh 3.9%.
CC(C)OC(=O)c1c(NC(=O)Cn2cnc([N+](=O)[O-])n2)sc2c1CCCC2 was read as Pf growth 96h 7.38µM*, Pf growth 48h inconclusive, HCV inhibitor inconclusive and AMA1-RON2 inh -4.1%.
`OC(COCCOc1ccc(Br)cc1)CN1CCN(Cc2ccccc2)CC1` (stereo unspecified) gave Pf growth 96h inconclusive, Pf growth 48h -14.2%, HCV inhibitor inconclusive and AMA1-RON2 inh -0.3%.
Screening CCc1ccccc1NC(=S)N1CCCCCC1 returned Pf growth 96h -9.5%, Pf growth 48h 0.7%, HCV inhibitor 4.9% and AMA1-RON2 inh -0.4%.
Screening O=C(N/N=C/C(Cl)=C\c1ccccc1)c1ccco1 returned Pf growth 96h 3.7µM*, Pf growth 48h 1.85µM*, HCV inhibitor -16.3% and AMA1-RON2 inh 11.8%.
For CC(C)(C)CC(C)(C)c1ccc(OCCO)cc1 the results were Pf growth 96h inconclusive and Pf growth 48h -27.3%.
Screening COc1ccc(N(CC(=O)N2CCN(c3ccc(F)cc3)CC2)S(=O)(=O)c2c(C)noc2C)cc1 returned Pf growth 96h 1.85µM*, Pf growth 48h inconclusive, HCV inhibitor 13.2% and AMA1-RON2 inh -1.5%.
Cc1ccc(NC(=O)CSc2nnc(N)s2)cc1S(=O)(=O)N1CCCCC1 was read as Pf growth 96h inconclusive, Pf growth 48h inconclusive, HCV inhibitor inconclusive and AMA1-RON2 inh 20.5%.
`COc1ccccc1N1CCN(C(=O)C2CCCN(S(=O)(=O)c3ccc4c(c3)oc(=O)n4C)C2)CC1` (stereo unspecified) gave Pf growth 96h 52.7%, Pf growth 48h 11.7µM*, HCV inhibitor inconclusive and AMA1-RON2 inh -1.2%.
`CN(C)C(CNC(=O)c1ccccc1OCc1ccc(Cl)cc1)c1ccco1` (stereo unspecified) gave Pf growth 96h inconclusive, Pf growth 48h inconclusive, HCV inhibitor 17.8µM* and AMA1-RON2 inh -3.5%.
`CCCCN(CCCC)CC(O)COc1ccccc1Br` (stereo unspecified) gave Pf growth 96h 93.1%, Pf growth 48h 4.15µM*, HCV inhibitor inconclusive and AMA1-RON2 inh -7.9%.
For Cc1nn(C)cc1NC(=O)CCSc1nc(-c2ccco2)cc(C(F)(F)F)n1 the results were Pf growth 48h -17.3%, HCV inhibitor 11.2µM* and AMA1-RON2 inh -1.7%.
C=CCNCCCCOc1c(Cl)cc(C)cc1Br was read as Pf growth 96h -60.0%, Pf growth 48h 9.28µM*, HCV inhibitor 12.0% and AMA1-RON2 inh -4.3%.
